These results are taken from PubChem BioAssay (NCATS).

The target in assay [1] is Androgen receptor (Homo sapiens) (UniProt P10275). Briefly: qHTS assay for small molecule agonists of androgen receptor signaling (AID 588515; active = well fitted curve in the direction sought with a large enough effect in the signal ratio, with a control signal flat; the % refers to the signal ratio; also: % is scaled to controls: 0 for no effect and ±100 for the full control effect). As to conditions: AR-UAS-bla HEK293, beta-lactamase ratio, agonist 16 h; stronger effect = higher value. The essentials: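 Stimulation of an AR-responsive β-lactamase reporter in GripTite HEK293 cells was measured after 16 h compound exposure at 37 °C, via CCF4 fluorescence after 2 h RT. EC50 from Hill fits, normalized to R1881 at 30 nM.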
Chain of Androgen receptor (Homo sapiens) (P10275 whole entry, looked up): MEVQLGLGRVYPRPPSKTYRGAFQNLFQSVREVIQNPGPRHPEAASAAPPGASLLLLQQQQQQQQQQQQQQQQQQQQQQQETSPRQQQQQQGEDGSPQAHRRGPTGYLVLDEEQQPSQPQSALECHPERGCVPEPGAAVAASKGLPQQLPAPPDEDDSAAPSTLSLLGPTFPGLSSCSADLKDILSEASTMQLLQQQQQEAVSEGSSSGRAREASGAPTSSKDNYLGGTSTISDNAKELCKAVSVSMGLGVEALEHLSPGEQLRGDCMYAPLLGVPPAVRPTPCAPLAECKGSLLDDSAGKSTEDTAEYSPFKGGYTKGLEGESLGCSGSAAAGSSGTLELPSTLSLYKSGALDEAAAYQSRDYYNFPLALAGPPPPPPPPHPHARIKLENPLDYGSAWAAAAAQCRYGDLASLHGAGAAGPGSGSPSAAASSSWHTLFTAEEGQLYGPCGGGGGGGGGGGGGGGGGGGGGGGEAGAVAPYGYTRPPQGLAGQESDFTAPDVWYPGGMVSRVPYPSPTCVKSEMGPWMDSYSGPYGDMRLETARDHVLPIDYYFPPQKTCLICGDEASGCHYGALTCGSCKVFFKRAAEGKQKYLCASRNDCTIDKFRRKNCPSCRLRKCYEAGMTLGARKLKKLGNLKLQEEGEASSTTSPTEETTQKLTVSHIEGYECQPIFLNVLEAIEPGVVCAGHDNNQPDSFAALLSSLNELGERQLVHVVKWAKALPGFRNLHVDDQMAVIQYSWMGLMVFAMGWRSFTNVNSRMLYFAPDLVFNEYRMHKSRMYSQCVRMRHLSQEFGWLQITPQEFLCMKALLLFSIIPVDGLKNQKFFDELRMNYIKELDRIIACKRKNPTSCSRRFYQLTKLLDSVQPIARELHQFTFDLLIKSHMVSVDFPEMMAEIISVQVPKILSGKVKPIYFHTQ
For orientation: qHTS replaces the single test concentration by a dilution series.

Assay [2] has the same target. The assay is described as follows: qHTS assay for small molecule antagonists of androgen receptor signaling (AID 588516; active = well fitted curve in the direction sought with a large enough effect in the signal ratio, with a control signal flat, not every such curve was filed as active; the % refers to the signal ratio; also: % is scaled to controls: 0 for no effect and ±100 for the full control effect). As to conditions: AR-UAS-bla HEK293, beta-lactamase ratio, antagonist mode, 16 h; series mostly up to 76.8 µM. An outline of the steps: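 Cells were plated and incubated 5 h, compounds added in titration, then R1881 (10 nM final) as agonist. After 16 h at 37 C, CCF4 substrate was loaded for 2 h at room temperature and fluorescence measured.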

The target of assay [3] is Estrogen receptor (Homo sapiens) (UniProt P03372). Briefly: qHTS assay for small molecule agonists of estrogen receptor alpha signaling (AID 588514).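 Also: 0% = vehicle only and 100% = reference agonist; nearly all actives have a fitted effect of over 70% in size.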 The following applies: ER-alpha-UAS-bla HEK293, beta-lactamase ratio, 18 h, percent of full estradiol response, vehicle zero; series mostly up to 76.8 µM. An outline of the steps:
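EC50 and efficacy came from Hill fits of beta-lactamase reporter signal (CCF4 dye, 2 h at room temperature) scaled between DMSO and 20 nM 17-beta-estradiol. Agonist mode: HEK293 ER-alpha-UAS-bla cells in charcoal/dextran-stripped serum medium, 18 h compound exposure at 37 C.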

Assay [4] addresses Bile acid receptor (Homo sapiens) (UniProt Q96RI1). The assay is described as follows: qHTS assay for small molecule antagonists of farnesoid X receptor signaling (AID 588526). Also: % is scaled to controls: 0 for no effect and ±100 for the full control effect. The following applies: HEK293T FXR-UAS-bla, beta-lactamase ratio, antagonist mode; series mostly up to 76.7 µM. The essentials:
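Concentration-response titrations were fitted to the Hill equation for half-maximal inhibition and maximal response, with data normalised to 50 uM chenodeoxycholic acid and DMSO control wells. Cells: FXR-UAS-bla HEK293T, dialyzed FBS.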

Assay [5] shares this target. Briefly: qHTS assay for small molecule agonists of farnesoid X receptor signaling (AID 588527).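 Also: 0% = vehicle basal and 100% = reference agonist.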 As to conditions: HEK293T FXR-UAS-bla, beta-lactamase ratio, 16 h; stronger effect = higher value. An outline of the steps: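 FXR-UAS-bla HEK293T cells (10% dialyzed FBS) preincubated 5-7 h at 37 C, then compounds at up to 92 uM for 16 h at 37 C. CCF4 beta-lactamase read-out after 2 h RT. Normalized to chenodeoxycholic acid (100 uM) and DMSO; Hill fit gave EC50 and efficacy.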

Assay [6] deals with Glucocorticoid receptor (Homo sapiens) (UniProt P04150). Briefly: qHTS assay for small molecule agonists of glucocorticoid receptor signaling (AID 588532; active = well fitted curve in the direction sought with a large enough effect in the signal ratio, with a control signal flat; the % refers to the signal ratio;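 also: 100% = dexamethasone at 0.1 µM and 0% = DMSO only wells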). As to conditions: HeLa MMTV-bla, beta-lactamase ratio, agonist, 18 h; stronger effect = higher value; percent of dexamethasone control, DMSO zero. The essentials: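 Titration series, up to 92 uM, applied to GRE-bla HeLa cells for 18 h at 37 C. Detection by CCF4 FRET substrate after 2 h at RT.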
Chain of Glucocorticoid receptor (Homo sapiens) (P04150 whole entry, looked up): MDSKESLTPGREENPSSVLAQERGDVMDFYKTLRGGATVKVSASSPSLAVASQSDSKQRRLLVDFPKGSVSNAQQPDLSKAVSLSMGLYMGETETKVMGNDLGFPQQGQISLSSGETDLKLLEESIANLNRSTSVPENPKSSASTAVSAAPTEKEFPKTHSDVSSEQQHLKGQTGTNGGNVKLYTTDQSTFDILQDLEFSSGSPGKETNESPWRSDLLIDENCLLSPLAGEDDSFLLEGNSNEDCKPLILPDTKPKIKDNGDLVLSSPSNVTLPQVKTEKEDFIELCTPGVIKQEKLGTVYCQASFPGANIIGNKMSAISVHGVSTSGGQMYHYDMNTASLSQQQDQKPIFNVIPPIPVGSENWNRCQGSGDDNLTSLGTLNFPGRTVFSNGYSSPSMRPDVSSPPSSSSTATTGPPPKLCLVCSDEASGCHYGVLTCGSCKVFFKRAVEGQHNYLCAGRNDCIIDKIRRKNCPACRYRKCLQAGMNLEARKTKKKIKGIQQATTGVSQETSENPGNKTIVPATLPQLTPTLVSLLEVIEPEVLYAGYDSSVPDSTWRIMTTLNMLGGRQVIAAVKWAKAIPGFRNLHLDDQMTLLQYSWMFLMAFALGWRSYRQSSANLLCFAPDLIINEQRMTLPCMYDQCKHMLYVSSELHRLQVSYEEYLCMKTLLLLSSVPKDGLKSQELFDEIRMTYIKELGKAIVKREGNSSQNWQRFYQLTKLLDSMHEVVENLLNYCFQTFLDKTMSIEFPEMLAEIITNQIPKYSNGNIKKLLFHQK

The target is the same in assay [7]. The assay is described as follows: qHTS assay for small molecule antagonists of glucocorticoid receptor signaling (AID 588533; active = well fitted inhibition curve with a large enough effect in the signal ratio, with a control signal flat, not every such curve was filed as active; the % refers to the signal ratio;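 also: cells stimulated with 2 nM dexamethasone as agonist; % is scaled to controls: 0 for no effect and ±100 for the full control effect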). The following applies: HeLa MMTV-bla, GRE beta-lactamase ratio, antagonist mode, 18 h; series mostly up to 76.8 µM. An outline of the steps: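 Antagonist-mode qHTS: compound titrations added to GRE-bla HeLa cells, then dexamethasone 2 nM final; 18 h, 37 C. CCF4 FRET fluorescence normalized to dexamethasone and DMSO; IC50 from Hill fit.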

The target in assay [8] is Peroxisome proliferator-activated receptor delta (Homo sapiens) (UniProt Q03181). The assay is described as follows: qHTS assay for small molecule agonists of peroxisome proliferator-activated receptor delta signaling (AID 588534).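 Also: 0% = DMSO basal wells and 100% = positive control agonist at 10 µM.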 The following applies: HEK293T PPARdelta-UAS-bla, beta-lactamase ratio, 18 h; series mostly up to 76.7 µM. An outline of the steps: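 Agonist-mode beta-lactamase reporter readout (CCF4 dye, 2 h at RT) after 18 h at 37 °C exposure to a titration; Hill-equation fitting gave EC50 and maximal response.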
Chain of Peroxisome proliferator-activated receptor delta (Homo sapiens) (Q03181 whole entry, looked up): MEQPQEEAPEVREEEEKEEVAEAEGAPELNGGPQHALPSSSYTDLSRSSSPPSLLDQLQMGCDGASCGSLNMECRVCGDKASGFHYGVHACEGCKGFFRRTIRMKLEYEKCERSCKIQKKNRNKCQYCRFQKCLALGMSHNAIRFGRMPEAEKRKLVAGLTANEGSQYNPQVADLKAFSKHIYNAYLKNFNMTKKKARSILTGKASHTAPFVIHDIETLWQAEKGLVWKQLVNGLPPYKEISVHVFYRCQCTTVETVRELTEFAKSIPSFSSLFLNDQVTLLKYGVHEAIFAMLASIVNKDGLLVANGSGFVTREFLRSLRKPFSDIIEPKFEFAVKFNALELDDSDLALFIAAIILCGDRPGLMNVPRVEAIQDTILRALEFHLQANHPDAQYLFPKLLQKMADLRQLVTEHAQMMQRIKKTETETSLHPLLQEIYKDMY

A short description of assay [9]: qHTS assay for small molecule antagonists of peroxisome proliferator-activated receptor delta signaling (AID 588535; active = well fitted inhibition curve with a large enough effect in the signal ratio, with a control signal flat, not every such curve was filed as active; the % refers to the signal ratio;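 as to max response: cells co-treated with a PPAR-delta agonist as stimulator during compound exposure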). The following applies: HEK293T PPARd-UAS-bla, beta-lactamase FRET ratio, 18 h; 460 nm channel. An outline of the steps: (§1)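 Inhibition of PPAR-delta response element-driven beta-lactamase expression is measured in HEK293T cells exposed to a compound titration series for 18 hrs at 37 C. Half-maximal inhibition comes from Hill equation fitting.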

Assay [10] addresses Peroxisome proliferator-activated receptor delta (Homo sapiens) (UniProt Q03181). The description is as above. The following applies: HEK293T PPARd-UAS-bla, beta-lactamase FRET ratio, 18 h; series mostly up to 76.7 µM. The essentials:
as §1

Where “and” joins values, the source holds several entries; their conditions need not be identical. Identical values can stand only once. Inconclusive results are not listed. Calls of active or inactive are those of the source. Unless noted, calls follow the shape of the full dose curve.

Chain of Bile acid receptor (Homo sapiens) (Q96RI1 whole entry, looked up): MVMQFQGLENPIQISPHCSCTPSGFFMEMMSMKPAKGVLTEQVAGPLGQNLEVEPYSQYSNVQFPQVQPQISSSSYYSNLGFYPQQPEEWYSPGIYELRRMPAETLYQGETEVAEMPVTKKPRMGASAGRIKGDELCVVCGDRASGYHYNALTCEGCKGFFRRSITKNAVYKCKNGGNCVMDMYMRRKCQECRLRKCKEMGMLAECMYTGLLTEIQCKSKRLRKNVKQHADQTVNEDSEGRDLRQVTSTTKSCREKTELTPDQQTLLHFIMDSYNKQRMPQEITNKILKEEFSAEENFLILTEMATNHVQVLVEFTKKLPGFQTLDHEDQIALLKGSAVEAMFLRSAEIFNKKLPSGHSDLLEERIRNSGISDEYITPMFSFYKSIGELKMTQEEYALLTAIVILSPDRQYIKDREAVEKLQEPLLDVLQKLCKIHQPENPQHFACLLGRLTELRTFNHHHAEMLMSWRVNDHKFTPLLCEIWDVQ
Chain of Estrogen receptor (Homo sapiens) (P03372 whole entry, looked up): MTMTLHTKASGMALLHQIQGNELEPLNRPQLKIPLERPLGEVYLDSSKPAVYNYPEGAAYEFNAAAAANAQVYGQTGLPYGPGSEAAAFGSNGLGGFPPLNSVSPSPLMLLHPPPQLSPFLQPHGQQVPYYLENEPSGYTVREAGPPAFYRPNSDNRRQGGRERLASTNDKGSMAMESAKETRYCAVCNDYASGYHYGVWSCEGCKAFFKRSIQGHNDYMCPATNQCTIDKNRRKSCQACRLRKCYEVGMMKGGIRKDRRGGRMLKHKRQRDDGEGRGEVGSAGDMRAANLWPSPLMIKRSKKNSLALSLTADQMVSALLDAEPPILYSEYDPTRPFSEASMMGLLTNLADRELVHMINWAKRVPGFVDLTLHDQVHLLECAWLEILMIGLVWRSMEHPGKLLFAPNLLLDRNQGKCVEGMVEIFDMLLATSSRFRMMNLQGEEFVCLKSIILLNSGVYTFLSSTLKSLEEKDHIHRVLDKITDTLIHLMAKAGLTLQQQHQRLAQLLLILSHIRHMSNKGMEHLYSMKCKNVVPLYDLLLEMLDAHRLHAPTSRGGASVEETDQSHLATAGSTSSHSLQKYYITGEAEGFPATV

Regarding `COC(C)(C)CCCC(C)C/C=C/C(C)=C/C(=O)OC(C)C` (stereo not given), the activation in [1] was -13.7% (inactive) and -1.74% (inactive). In assay [2], the Potency result was “inactive”.

For `CCO/N=C(\CC)C1=C(O)CC(c2c(C)cc(C)cc2C)CC1=O` (stereo not given), the result in assay [3], in assay [4] and in assay [8] was inactive. Besides, the activation was -1.77% (inactive) in assay [1], 1.57% (inactive) in [5] and -3.56% (inactive) in [6]. Further, the Potency result in assay [2], in assay [7] and in [10] was “inactive” throughout. The max response in assay [9] came out at 11.4%.

Take `O=C(Nc1ccccc1-c1ccc(Cl)cc1)c1cccnc1Cl`: the outcome in assay [3] and in [8] was inactive. Moreover, in assay [6], the activation is -16.1% (inactive). Also, in assay [7], the Potency entry is “inactive”.

Turning to `OCCCBr`, in [3], the outcome was inactive. Also, the activation in assay [6] was -1.2% (inactive). In addition, the Potency result in assay [7] is “inactive”.

On to `O=[N+]([O-])c1cc([N+](=O)[O-])c2ccccc2c1`, for which the activation is -1.64% (inactive) in assay [1] and -0.539% (inactive) in [6]. The outcome in assay [8] was inactive. In addition, in [9], the max response stood at 44.3%. Further, in assay [10], the Potency result is “inactive”.

As for `O=[N+]([O-])/N=C1\NCCN1Cc1ccc(Cl)nc1`, the result in [3] and in assay [4] was inactive. For the same molecule, the activation was 8.09% (inactive) in [1], 1.01% (inactive) in assay [5] and 6.65% (inactive) in assay [6]. Besides, the Potency result in assay [2] and in assay [7] was “inactive” in each case.

Regarding `c1cc2ccc3cccc4ccc(c1)c2c34`, the outcome in assay [3] and in [8] was inactive. For the same molecule, the activation was 11.6% (inactive) and 8.44% (inactive) in assay [1]; -4.41% (inactive) and -1.09% (inactive) in [5]; 1.46% (inactive) and -7.46% (inactive) in assay [6]. The Potency entry in assay [2], in [7] and in assay [10] was “inactive” in each case. For the same molecule, the max response in assay [9] was 50.8% and 2.37%.

Take `CC(C)(c1ccc(O)cc1)c1ccc(O)cc1`: the activation in assay [1] was -6.96% (inactive). In addition, the result in assay [8] was inactive.

In the case of `CCCCC(CC)COC(=O)c1ccccc1C(=O)OCC(CC)CCCC` (stereo not given), the outcome in assay [3], in [4] and in [8] was inactive. Also, the activation in [5] was 0.71% (inactive) and -2.22% (inactive); in assay [6] it was 0.194% (inactive) and -1.46% (inactive). Moreover, the Potency entry in assay [7] and in assay [10] was “inactive” each time. Also, the max response in assay [9] is -2.79% and 33.6%.
